The values that follow come from PubChem BioAssay AID1259415 (National Center for Advancing Translational Sciences (NCATS), 2018).

Among all 410,000 compounds or so, about 18,000 (4.4%) were called active. Not shown: some 7% with an inconclusive outcome. No stated cut-off is given here; in the data, active means activity change below about -60%; inconclusive means no clear call, values can overlap the other calls; inactive means above about -39%. For the sample, actives were picked, then their nearest neighbours and some compounds at random.
On the % scale 0 is the no-effect control and ±100 the full control effect.

A short description of this assay: qHTS Assay for inhibitors of the human cytomegalovirus (HCMV). The settings on record: HFF cells, HCMV-luciferase reporter, 72 h; at 57.5 µM; active compounds read low. The gist of the method:
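Screen run at 2 compound doses on HFFs infected with reporter HCMV, MOI 1 PFU/cell. Luciferase activity from cell lysates at 72 h post infection gave inhibition relative to buffer-only and Salinomycin wells.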
For orientation: In qHTS, concentration-response curves come from the screen itself.
With `CCCN1C(=O)COCc2cc(-c3cccc(CO)c3)ccc21`, the activity change, negative = inhibition was 6.92% (inactive). For the compound `COc1ccc(S(=O)(=O)NCc2cccn2Cc2cccc(C)c2)cc1Cl`, the activity change, negative = inhibition is -8.25% (inactive). As for `Cc1ccc(-n2c(SCC(=O)N3CCC(C(=O)O)CC3)nc3ccccc3c2=O)cc1C`, the activity change, negative = inhibition is 6.85% (inactive). Next, `Cc1noc(C)c1C(=O)NC(C)c1ccc2c(c1)OCO2` (configuration not stated): 59.8% (inactive); `CC(=O)C(C)n1cnc2scc(-c3ccc(C)cc3)c2c1=O` (configuration not stated): -61% (active). Consider `CCN(CC(=O)Nc1c(F)cccc1F)C(=O)c1ccc(S(=O)(=O)N2CCCCC2)cc1`, for which the activity change, negative = inhibition is -16.4% (inactive). Regarding `Cc1cc2c(cc1C)N1C(=O)c3cc4ccccc4cc3NC(=O)C1C(=O)N2` (configuration not stated), the activity change, negative = inhibition was -73.2% (active). In the case of `CCOC(=O)[C@]12Cc3cc(OC)ccc3[C@H]1N(C(C)C)C(=O)c1ccccc12`, the activity change, negative = inhibition was -109% (active). In the case of `CC(=O)Nc1ccc(S(=O)(=O)N2CCn3cccc3C2C)cc1` (configuration not stated), the activity change, negative = inhibition was 36.8% (inactive). On to `C[C@@H]1C[C@@H]2O[C@H]2/C=C\C=C\C(=O)Cc2c(Cl)c(O)cc(O)c2C(=O)O1`, for which the activity change, negative = inhibition is -76.2% (active).

With `C=CCNCCCCOc1ccccc1`, the activity change, negative = inhibition was 16.3% (inactive). Regarding `Cc1ccc(C)c(NC(=O)Cn2ccn(-c3ccc(F)cc3)c(=O)c2=O)c1`, the activity change, negative = inhibition is -35.9% (inactive). As for `CCn1c(CN2C(=O)CSc3ccccc32)n[nH]c1=S`, the activity change, negative = inhibition was -8.44% (inactive). Regarding `CC(=O)NCC(=O)N1CCCC(C(=O)c2ccc3c4c(cccc24)CC3)C1` (configuration not stated), the activity change, negative = inhibition was 2.3% (inactive). On to `O=C(/C=C/Sc1ncn[nH]1)c1ccc(Cl)cc1`, for which the activity change, negative = inhibition is -76.4% (active). Under `CN(C)CCCNC(=S)N1CCN(c2nc(-c3ccccc3)cs2)CC1` stands -3.01% (inactive); under `O=C(Nc1ccc(S(=O)(=O)NCC2CCCO2)cc1)c1ccc(F)cc1` (configuration not stated), -71.5% (active); under `COc1ccc(C(=O)NCC(c2ccco2)N2CCc3ccccc32)cc1OC` (configuration not stated), -5.62% (inactive). As to `c1ccc(CSCCc2ccncc2)cc1`, the activity change, negative = inhibition is -24.8% (inactive). On to `CCc1ccc(Sc2cc(C(=O)NCCCOC(C)C)c3ccccc3n2)cc1`, for which the activity change, negative = inhibition is -34.7% (inactive). Regarding `CC(C)OC(=O)c1ccc(COc2ccc3ccc(=O)oc3c2)o1`, the activity change, negative = inhibition is -15.4% (inactive).

On to `CCOC(=O)CC1COCCN1C(=O)c1cc(COc2ccc(F)c(F)c2)on1` (configuration not stated), for which the activity change, negative = inhibition is 53.9% (inactive). Next, `Cc1ccc(Nc2c3c(nc4ccccc24)CCC3)cc1`: -74.2% (active). Turning to `O=C(CSCc1cnn(-c2ccccc2)c1-n1cccc1)NCc1ccc(Cl)cc1`, the activity change, negative = inhibition was -3.89% (inactive). On to `O=C(CCc1c[nH]c2ccccc12)NCCOc1ccccc1`, for which the activity change, negative = inhibition was -2.62% (inactive). On to `CCCCNC(=O)c1cc(-c2ccc(Cl)c(Cl)c2)on1`, for which the activity change, negative = inhibition is 27.6% (inactive). For `O=C(NC1CCC(O)CC1)c1ccccc1OCc1ccc(F)cc1` (configuration not stated), the activity change, negative = inhibition was -22.6% (inactive). Next, `CC1CCCN(c2nc3c(S(=O)(=O)c4ccc(C(C)C)cc4)nnn3c3ccsc23)C1` (configuration not stated): 20% (inactive); `CCOC(=O)c1c(CN(C)C)n(-c2ccccc2)c2cc(Br)c(O)cc12`: -35% (inactive); `CC(=N\NC(=O)c1cc(Br)ccc1O)/C(=N/O)C(=O)Nc1ccccc1`: 0% (inactive).

Regarding `CCOC(=O)C1(S(=O)(=O)c2ccc(Cl)cc2)CCN(Cc2ccccc2)CC1`, the activity change, negative = inhibition is -98.6% (active). Consider `Cc1ccc(NC(=O)CN2C(=O)CC(C)Sc3ccccc32)c(C)c1` (configuration not stated), for which the activity change, negative = inhibition was -2.3% (inactive).

Regarding `CCN(CC)c1ccc(/C=N/Nc2nc(C)cc(C)n2)c(O)c1`, the activity change, negative = inhibition was -102% (active). Turning to `CCOc1ccccc1C(=O)NC1(C(F)(F)F)NC(=O)N(CCc2ccc(OC)c(OC)c2)C1=O` (configuration not stated), the activity change, negative = inhibition was -4.49% (inactive). Next, `COc1ccc(S(=O)(=O)NCc2ccc(C(=O)N(C)Cc3ccco3)cc2)cc1`: -13.3% (inactive). In the case of `COc1ccccc1-c1noc(CSc2nnc(-c3ccccc3)n2-c2ccc(C)c(C)c2)n1`, the activity change, negative = inhibition was 4.88% (inactive).

Consider `CC1=NN(C(=O)CCc2ccccc2O)C(O)(C(F)(F)F)C1` (configuration not stated), for which the activity change, negative = inhibition was -66% (active).

Regarding `C[C@H]1Cn2cnc(C(=O)N[C@@H](Cc3c[nH]c4ccccc34)C(=O)OC(C)(C)C)c2C(=O)N1`, the activity change, negative = inhibition was 16% (inactive). For `Cc1c(NC(=S)NC(=O)CCc2ccccc2)c(=O)n(-c2ccccc2)n1C`, the activity change, negative = inhibition was -11.5% (inactive). As for `COc1ccc(NS(=O)(=O)c2cc3c4c(c2)CC(=O)N4CCC3)cc1Cl`, the activity change, negative = inhibition is -18.7% (inactive). As to `CCc1cnc2c(c1SCC(=O)N1CCC(C)CC1)c(=O)n(C)c(=O)n2C`, the activity change, negative = inhibition is -18.2% (inactive). Turning to `CC(=O)Oc1ccc(N(C(C)=O)S(=O)(=O)c2ccc3ccccc3c2)cc1Br`, the activity change, negative = inhibition is -69.6% (active).

On to `Cc1cn(C2C=CC(CO)O2)c(=O)[nH]c1=O` (configuration not stated), for which the activity change, negative = inhibition was -30.1% (inactive). Take `Cc1ccc(-n2c(SCC(=O)c3ccccc3)nc3c([nH]c4ccccc43)c2=O)cc1`: the activity change, negative = inhibition is 37% (inactive). On to `CC(=O)c1ccc(NS(=O)(=O)c2ccc(-c3cc(C)no3)s2)cc1`, for which the activity change, negative = inhibition was 0% (inactive). Consider `CCCCCCCCN1C(=O)[C@H](CC(=O)NCc2cccc3ccccc23)C[C@@]2(C(=O)OC)CCCCC=C12`, for which the activity change, negative = inhibition was 11.4% (inactive). Turning to `CCCCN(C)C(=O)c1ccc2c(c1)N(CC)C(=O)c1ccccc1S2(=O)=O`, the activity change, negative = inhibition was -8.24% (inactive). In the case of `CCC1OC(c2ccc([N+](=O)[O-])cc2)=Nc2ccccc21` (configuration not stated), the activity change, negative = inhibition was 13.9% (inactive). Take `COC(=O)c1cc(NC(=O)CCc2c(C)nc3c4c(C)cc(C)nc4nn3c2C)cc(C(=O)OC)c1`: the activity change, negative = inhibition is 8.7% (inactive). Next, `Cc1ccc(CSc2nc3ccsc3c(=O)n2CCC(C)C)cc1`: -15.8% (inactive); `CCN(CCCNC(=O)c1ccc(Sc2ccc(C)cc2)c(NC(C)=O)c1)c1cccc(C)c1`: -13.8% (inactive). On to `Cc1ccccc1N1CC(C(=O)Nc2ccc3c(c2)OCO3)CC1=O` (configuration not stated), for which the activity change, negative = inhibition was 31.2% (inactive).
